Compound activity deposited in PubChem by several laboratories.
This is a sample that favours compounds with a hit; in the whole collection about 1.2% have one here.
Smad3 inh = inhibitors of human Smad3 transcription factor binding. P84022. TR-FRET Smad3/Dy647-FoxH1 peptide binding, europium anti-His. inhibition, % at 25 µM. actives 0.29% (n = 88,000);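 active = compounds that reduce the energy-transfer binding signal between the protein and its labelled peptide by more than half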;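 note: 0% = Smad3 plus labelled peptide maximal FRET and 100% = peptide-only background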
Target sequence (P84022 whole entry, looked up): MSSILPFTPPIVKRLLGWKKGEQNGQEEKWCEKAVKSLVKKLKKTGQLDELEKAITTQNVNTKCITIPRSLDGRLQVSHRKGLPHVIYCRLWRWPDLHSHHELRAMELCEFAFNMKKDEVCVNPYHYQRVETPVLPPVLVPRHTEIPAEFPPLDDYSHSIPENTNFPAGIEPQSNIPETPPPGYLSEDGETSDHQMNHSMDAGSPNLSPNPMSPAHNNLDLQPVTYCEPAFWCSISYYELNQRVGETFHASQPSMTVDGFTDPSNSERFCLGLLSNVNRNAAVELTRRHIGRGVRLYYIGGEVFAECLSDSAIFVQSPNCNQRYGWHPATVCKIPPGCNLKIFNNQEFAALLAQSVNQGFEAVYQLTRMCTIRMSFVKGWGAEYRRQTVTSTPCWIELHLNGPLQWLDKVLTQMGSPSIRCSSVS
IL1B NFkB pot = enhances IL-1B driven NFkB nuclear translocation. AID 819. actives 0.3% (n = 94,000). HUVEC IL-1B NFkB p65 nuclear translocation imaging. activation, % at 2 µM;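 active = activation above 40%, about the mean plus 3 SD, also judged a hit on visual image review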;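 note: percent activation is computed from the nuclear over cytoplasmic p65 intensity ratio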
NFkB transloc inh = blocks IL-1B driven NFkB nuclear translocation in HUVEC cells; HUVEC IL-1B NFkB p65 nuclear translocation imaging; inhibition, % at 2 µM; actives 0.43% (n = 94,000); AID 796;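 active = inhibition above about 30% together with a positive call from visual inspection of the well image, limit read from the data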;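 note: nuclear over cytoplasmic p65 intensity ratio measured by imaging; 0% = IL-1B stimulated DMSO wells and 100% = unstimulated DMSO wells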
HUVEC tox IL1B = toxic to HUVEC cells under IL-1B stimulation; actives 0.41% (n = 94,000); cell count reduction, % at 2 µM; HUVEC cell count loss, Hoechst imaging, IL-1B stimulated;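 active = cell count reduction more than 3 SD above the screen-wide mean, cut at about 70% in these data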;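 note: normalized per plate to untreated control cells as the no-loss baseline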
An asterisk follows results filed as active; nt = no result given; [ ] = remark or other dose.

SMILES	Smad3 inh	IL1B NFkB pot	NFkB transloc inh	HUVEC tox IL1B
COc1cc(-c2nnc(SCC(=O)c3ccc(C)cc3)o2)cc(OC)c1OC	12.6	-41.8	41.8*	24.9
O=C(O)C/C(=C/c1ccco1)C(=O)O	5.9	nt	nt	nt
C/C(N)=C(/C#N)C(=O)COC(=O)c1ccc(C)c(S(=O)(=O)N2CCCCC2)c1	nt	42.3*	-42.3	0.3
COc1ccc(C2C3=C(CCCC3=O)Nc3nc4ccccc4n32)c(OC)c1OC (stereo not drawn)	-1.1	nt	nt	nt
O=C1/C(=C\c2ccccc2)[C@@H](NC2CCCCC2)c2ccccc21	25.0	nt	nt	nt
Cc1ccc(-c2nc(NC(=O)c3nn(C)cc3[N+](=O)[O-])sc2C)cc1	nt	-24.4	24.4	26.4
COC(=O)CSc1cc(C)nc2ccc(OC)cc12	15.2	-8.4	8.4	10.1
Cc1cccc(/C=C2\CS/C(=C\c3cccc(C)c3)C2=O)c1	15.5	-54.3	54.3*	-9.5
CC1CC(C)(C)CC2(C1)NC(=O)N(CC(=O)NCC(c1ccco1)N1CCCCC1)C2=O (stereo not drawn)	2.8	-34.9	34.9*	7.7
CNC(=O)NC1CCCc2ccccc21 (stereo not drawn)	-1.3	17.3	-17.3	-1.5
Cc1occc1C(=O)NC1CCCc2ccccc21 (stereo not drawn)	-0.7	-6.6	6.6	79.5*
CCSC1=C(C#N)C(c2ccc3c(c2)OCO3)C2=C(CCCC2=O)N1 (stereo not drawn)	-1.5	66.3*	-66.3	5.7
O=C(C[C@@H](C(=O)O)N1CCOCC1)c1ccccc1	31.5	nt	nt	nt
CCOC(=O)c1[nH]c2cc(OC)c(OC)cc2c1NC(=O)C(C)N1CCN(Cc2ccccc2)CC1 (stereo not drawn)	3.9	-31.7	31.7*	-2.9
CN(C)c1nc(N)nc(/C(C#N)=C/C2CC3C=CC2C3)n1 (stereo not drawn)	7.7	41.7*	-41.7	-0.6
CC1CN(S(=O)(=O)N(C)C)CCN1S(=O)(=O)N(C)C (stereo not drawn)	-3.0	1.6	-1.6	88.0*
CCc1ncc(C(O)c2cccc(OC)c2OC)n1C (stereo not drawn)	-2.2	-99.0	99.0*	89.7*
O=C(CCC(=O)N(CC(=O)NC1CCCC1)C1CCCC1)Nc1ccccn1	-2.5	127.4*	-127.4	6.1
Cc1ccc(-n2c(O)c(C=NC3CCS(=O)(=O)C3)c3ccccc3c2=O)cc1C (stereo not drawn)	6.1	42.6*	-42.6	38.6
N#C/C(=C/c1cc(Br)cs1)C(=O)NCC1CCCO1 (stereo not drawn)	nt	-97.2	97.2*	88.4*
CCCc1oc(C(=O)O)cc1CN1CCCC1	8.6	25.1	-25.1	-0.5
CCOc1ccc(C(=O)OCCN(C)C)cc1	-2.1	58.3*	-58.3	-1.4
O=C(Oc1ccc(F)cc1C(=O)/C=C/c1cccs1)c1cccc([N+](=O)[O-])c1	-4.5	-31.3	31.3*	60.0
[N-]=[N+]=N[C@@H]1[C@@H](O)[C@H](CO)O[C@@H]1n1cnc2c(N)ncnc21	8.1	nt	nt	nt
C=CCN(CC=C)CC(=O)Nc1ccc(S(N)(=O)=O)cc1	1.4	-42.2	42.2*	4.9
SMILES	Smad3 inh	IL1B NFkB pot	NFkB transloc inh	HUVEC tox IL1B
COc1ccccc1NC(=O)C(C)NS(=O)(=O)c1ccccc1 (stereo not drawn)	-0.6	-8.1	8.1	73.3*
Cc1cc(NC2CCCCC2)nc(N2CCOCC2)n1	7.6	3.3	-3.3	-2.5
FC(F)(F)c1nc(SCc2ccc(Cl)cc2)n[nH]1	-2.0	nt	nt	nt
O=C(CCCC(=O)N(CC(=O)NC1CCCC1)C1CCCC1)Nc1ccccn1	3.6	9.7	-9.7	-12.3
O=C(O)C(Cc1ccccc1)Cc1ccccc1	-3.3	nt	nt	nt
CCN1CCN(C(=O)Nc2ccccc2OC)CC1	-8.2	-4.5	4.5	92.1*
CC(C)C1=C[C@@]23CC[C@@H]4[C@](C)(CCC[C@@]4(C)C(=O)O)[C@@H]2C[C@@H]1[C@H](C(=O)O)[C@@H]3C(=O)O	86.8*	nt	nt	nt
CCOC(=O)c1c(C)n(C)c2ccc(OC)c(NC(=O)CN3CCN(C4CCCCC4)CC3)c12	-3.4	-24.8	24.8	86.6*
C/C(=N\NC(=O)c1ccncc1)c1ccc2ccccc2c1O	15.3	nt	nt	nt
O=C(Oc1cccc(N2C(=O)CCC2=O)c1)c1ccccc1	7.7	5.9	-5.9	88.6*
Cc1nn(Cc2ccccc2)c(C)c1NC(=O)CSc1nc(C2CC2)nc2c1cnn2-c1ccccc1	nt	-46.5	46.5*	-9.6
COc1cccc(Cn2c(NCC(C)C)nc3c2c(=O)n(C)c(=O)n3C)c1	1.9	26.8	-26.8	73.5*
Cc1c(Cl)c(-c2n[nH]c(=S)n2-c2ccc(F)cc2)nn1C	nt	-35.8	35.8*	4.2
CCN(CC)S(=O)(=O)c1ccc(NC(=O)C(OC)c2ccccc2)cc1 (stereo not drawn)	22.0	-97.7	97.7*	89.5*
COc1cc(O)c2c(O)c3c(c4c2c1[C@]1(C4)C(C)=CCCC1(C)C)[C@H](O)[C@@]1(O)CC(=O)C(C(N)=O)=C(O)[C@]1(O)C3=O	45.6	nt	nt	nt
CC(C)[C@]1(Cl)CC[C@H]2[C@]3(C)CCC[C@@](C)(C(=O)O)[C@H]3C[C@@H](Cl)[C@]2(Cl)[C@H]1Cl	37.4	nt	nt	nt
CCN(CC)CCSc1nc(O)c(C(C)C)c(=O)[nH]1	10.7	21.6	-21.6	-35.4
Cc1ccc(C(=O)Nc2ccc(O)cc2C(=O)O)cc1	1.0	2.1	-2.1	10.8
Cc1nc(COC(=O)c2c(C)nn(-c3ccccc3)c2C)cs1	-3.2	4.1	-4.1	-62.2
Cc1ccc(C2CC2C(=O)NNC(=S)Nc2cccc(Cl)c2)cc1 (stereo not drawn)	16.8	-6.2	6.2	71.1*
COc1ccc(C2CC(=O)C=C(NC3CCCC3)C2)cc1 (stereo not drawn)	-10.1	-7.0	7.0	1.9
COc1ccc(Nc2cc(C)nc(N3CCOCC3)n2)cc1	0.2	106.0*	-106.0	-18.1
COc1ccc(-c2[nH]c(-c3ccc(C(=O)O)cc3)nc2-c2ccccc2)cc1	nt	-64.3	64.3*	10.9
Cc1ccc(Nc2nnc(SCC(=O)Nc3ccc(S(=O)(=O)N4CCOCC4)cc3)s2)cc1	10.1	-34.2	34.2*	83.7*
CCn1c(=O)cc(OCC(=O)Nc2ccc(Cl)cn2)c2ccccc21	6.2	nt	nt	nt
SMILES	Smad3 inh	IL1B NFkB pot	NFkB transloc inh	HUVEC tox IL1B
NS(=O)(=O)c1ccc(N=Nc2c[nH]c(=O)c(O)c2)cc1	78.1*	nt	nt	nt
Cc1cc(NC(=O)CC(C)(C)C)nc2c1c(=O)oc1ccccc12	17.4	-23.9	23.9	-10.7
CC(C)CNc1nc2c(c(=O)n(C)c(=O)n2C)n1Cc1cccc(Br)c1	4.5	9.9	-9.9	-11.3
O=C(O)c1[nH]c2ccccc2c1-c1ccccc1	80.0*[fluorescence artefact?]	10.6	-10.6	-10.8
CCCNc1nc2c(c(=O)n(C)c(=O)n2C)n1CCc1ccccc1	-1.7	-99.9	99.9*	-31.4
Cn1ncc(Br)c1C(=O)Nc1ccc(F)cc1F	6.4	-98.1	98.1*	87.8*
COc1ccc(N2CCN(C(=O)CCNS(=O)(=O)c3cccs3)CC2)cc1	-15.9	-5.4	5.4	-8.8
Nc1ccc(-c2ccc(Nc3cc(S(=O)(=O)O)c(N)c4c3C(=O)c3ccccc3C4=O)cc2)c(S(=O)(=O)O)c1	93.7*	nt	nt	nt
CCSc1nc(O)c(C2OC(=O)c3c2ccc(OC)c3OC)c(=O)n1CC (stereo not drawn)	84.5*	-10.7	10.7	-39.0
CCOC(=O)c1[nH]c2ccc(OC)cc2c1NC(=O)C(C)N1CCSCC1 (stereo not drawn)	37.3	39.3	-39.3	-7.0
CS[C@@]12C(=O)C[C@@]3(C)[C@@H](CC[C@@]3(O)C(=O)CO)[C@H]1CCC1=CC(=O)CC[C@]12C	-11.2	nt	nt	nt
CCOC(=O)N1CCC(Nc2c(NCCCN(C)Cc3ccccc3)c(=O)c2=O)CC1	-7.5	41.9*	-41.9	-7.0
